Measured values as given in PubChem BioAssay AID686979 (National Center for Advancing Translational Sciences (NCATS), 2013).
“And” between values parts separate entries of the source, which are not always exact repeats. Equal entries are not always repeated. In all, about 420,000 compounds went through this assay and about 50,000 (12%) were called active. About 26% were inconclusive and are not listed. The entries come from a sample that favours actives as a whole. Values without a mark were called inactive. The call rests on the fitted dose curve; in most records, active means well fitted inhibition curve with a large enough effect; inconclusive means small, poorly fitted or top-dose-only effect; inactive means flat fitted curve, though single readings scatter.

Test: qHTS for Inhibitors of human tyrosyl-DNA phosphodiesterase 1 (TDP1): qHTS in cells in presence of CPT; further: nearly all actives have a fitted effect of over 55% in size
Conditions: chicken DT40 Tdp1-/-;hTDP1 cells + 20 nM CPT, ATP luminescence, 48 h; series mostly up to 46.2 µM; activity change, negative = growth inhibition: at the top concentration
Summary of the method: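 Chicken DT40 Tdp1-/- cells complemented with human TDP1, 400 cells/well, exposed to compounds plus 20 nM camptothecin for at least 48 h at 37 C; viability read as ATP content by CellTiter-Glo luminescence.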
On the % scale 0 is the no-effect control and ±100 the full control effect; potency means the concentration at half of the fitted maximal effect.

Going from `COc1ccccc1-c1c(C#N)c(N)nc2c1CCC2` to `Cc1nc(N)sc1-c1ccccc1`, the “activity change, negative = growth inhibition” value falls from 12.8% to -0.668%.

Going from `O=C(O)C(CCc1ccccn1)c1ccccc1` (stereo not given) to `COC(=O)C(NS(=O)(=O)c1ccc(F)cc1)c1ccccc1` (stereo not given), the “activity change, negative = growth inhibition” value falls from 24.6% to -24.2%.

Going from `Cc1csc(/N=C/N(C)C)c1C#N` to `CN(C)/C=C(\C#N)C(=O)c1cccnc1Oc1ccc(F)cc1F`, the “activity change, negative = growth inhibition” value falls from 8.34% to -19.9%.

First: Cc1ccc(C(=O)NCC(=O)NC2CC2)cc1
Second: COc1ccc(NC(=O)CNC(=O)Cc2ccccc2)cc1OC
The “activity change, negative = growth inhibition” value of the first is lower: -25.1% for the first, 1.52% for the second.

First: CCCOC(=O)c1cc2ccccc2oc1=O
Second: CCCn1c(=NC(C)=O)c(C(=O)OCC)cc2c(=O)n3ccccc3nc21
The “activity change, negative = growth inhibition” value of the first is higher: -2.05% for the first, -16.3% for the second.

Going from `COc1cc(C2CC(=O)c3cnc(NC(C)=O)nc3C2)cc(OC)c1OC` (stereo not given) to `CCOC(=O)C1=C(N)N2C(=O)C(C)SC2=C(C(=O)OCC)C1c1cc(OC)c(OC)c(OC)c1` (stereo not given), the “activity change, negative = growth inhibition” value rises from -14.6% to 4.66%.

Compared with `CCOC(=O)C1=C(C)NC(=S)NC1c1cccs1` (stereo not given), `CCOC(=O)C1(O)CC(C)=NN1C(=O)c1cccc(Br)c1` (stereo not given) is higher in “activity change, negative = growth inhibition” value: 2.09% for the first, 18.5% for the second.

First: N#Cc1ccccc1NC(=O)c1cccc(COc2ccc(Cl)cc2Cl)c1
Second: O=C(CSc1n[nH]c(=O)n1-c1ccccc1)Nc1ccccc1C(F)(F)F
The “activity change, negative = growth inhibition” value of the first is lower: -5.45% for the first, -0.565% for the second.

First: COc1ccc2c(c1OC)C(=O)OC2c1c(O)nc(SC)n(-c2ccccc2)c1=O (stereo not given)
Second: CCc1ccccc1NC(=O)[C@@H]1CCC(=O)N1C1OC(=O)c2c1ccc(OC)c2OC (stereo not given in full)
The “activity change, negative = growth inhibition” value of the first is higher: 0.164% for the first, -13.3% for the second.

First: COc1ccc(-c2csc(NC(=O)CCCc3cccs3)n2)cc1
Second: COc1ccc(N/C=C(\C2OC(=O)c3ccccc32)[N+](=O)[O-])cc1 (stereo not given)
The “activity change, negative = growth inhibition” value of the first is lower: -23.6% for the first, -1.24% for the second.

First: Cc1cccc(-c2nnc(SC(C)C(=O)Nc3ccccc3)n2C)c1 (stereo not given)
Second: CC(C)(C)Cc1nnc(NC(=O)c2cc(-c3ccccc3)nc3ccccc23)s1
The “activity change, negative = growth inhibition” value of the first is lower: -10.2% for the first, 1.81% for the second.

Compared with `CCn1cc(NC(=O)Nc2ccc(OC)c(OC)c2)c(C(N)=O)n1`, `COc1ccccc1OCC(=O)OCc1cc(-c2ccco2)on1` is lower in “activity change, negative = growth inhibition” value: 11.3% for the first, -10.3% for the second.

Going from `S=c1[nH]nc(NCCc2ccccc2)s1` to `O=C(NCCN1CCOCC1)c1cc(-c2cccs2)nc2ccccc12`, the “activity change, negative = growth inhibition” value falls from -3.43% to -6.74%.

Compared with `CCOC(=O)c1cc2c(=O)n3ccccc3nc2n(CC2CCCO2)c1=NC(=O)c1ccccc1F` (stereo not given), `CCN(C(=O)COC(=O)Cc1c(F)cccc1Cl)c1c(N)n(Cc2ccccc2)c(=O)[nH]c1=O` is higher in “activity change, negative = growth inhibition” value: -14.2% for the first, 1.95% for the second.

Compared with `COc1cccc(C(c2c(O)cc(C)n(Cc3ccco3)c2=O)N2CCN(c3ccccc3)CC2)c1` (stereo not given), `Cn1cc(CN2CCCC(CO)C2)c(-c2ccc(Oc3ccccc3)cc2)n1` (stereo not given) is lower in “activity change, negative = growth inhibition” value: -10.4% for the first, -29.3% for the second.

Going from `Cc1ccccc1NC(=O)C1CCN(C(=O)NC2CCCCC2)CC1` to `CCN(C(=O)CSc1ncnc2c1cnn2-c1ccccc1)C1CCS(=O)(=O)C1` (stereo not given), the “activity change, negative = growth inhibition” value falls from 17.2% to -4.58%.

First: CCN(C(=O)COC(=O)c1sccc1C)c1c(N)n(Cc2ccccc2)c(=O)[nH]c1=O
Second: CCN(C(=O)COC(=O)c1c(C)nn(-c2ccccc2)c1Cl)c1c(N)n(Cc2ccccc2)c(=O)[nH]c1=O
The “activity change, negative = growth inhibition” value of the first is lower: -1.38% for the first, 7.19% for the second.

First: COCCN(C(=O)COC(=O)Cc1cccc(OC)c1)c1c(N)n(Cc2ccccc2)c(=O)[nH]c1=O
Second: CCCn1nc(C(=O)NNC(=O)CCOc2ccccc2OCC)c2ccccc2c1=O
The “activity change, negative = growth inhibition” value of the first is lower: 0.869% for the first, 1.4% for the second.

Going from `O=S(=O)(c1ccc(F)cc1)N1CCN(Cc2ccccc2C(F)(F)F)CC1` to `O=C(NCC1Cc2cc(F)cc(-c3cnccn3)c2O1)C1COc2ccccc2O1` (stereo not given), the “activity change, negative = growth inhibition” value rises from -16% to 16.4%.

Work on `OCC1CCCN(c2nc3cc4c(cc3cc2CNCc2cccs2)OCO4)C1` (stereo not given) yielded an activity change, negative = growth inhibition of 3.65% [at 9.04 µM].

In the case of `CCCOC(=O)c1[nH]c2c(c1C)C(=O)CC(c1cc(OC)c(OC)c(OC)c1)C2` (stereo not given), the Potency was 9.2 µM (active).
With `CCCOC(=O)c1[nH]c2c(c1C)C(=O)CC(c1cccs1)C2` (stereo not given) the Potency was 0.58 µM (active).
For `COc1ccc2c(c1OC)C(=O)OC2Nc1nc(-c2ccccc2)cs1` (stereo not given), the Potency was 2.31 µM (active).
In the case of `COc1ccc(-c2csc(NC3OC(=O)c4ccccc43)n2)cc1` (stereo not given), the Potency was 11.6 µM (active).
In the case of `COc1ccc(NC(=O)NC(C)c2c(-n3cccc3)sc(C)c2C)cc1OC` (stereo not given), the Potency was 16.4 µM (active).
For `Cc1nc(C)c(-c2csc(NCCc3ccccc3)n2)s1`, the Potency was 14.6 µM (active).
In the case of `CCOC(=O)c1cc2c(=O)n3ccccc3nc2n(CC(C)C)c1=NC(=O)c1c(-c2c(F)cccc2Cl)noc1C`, the Potency was 16.4 µM (active) and 8.2 µM (active).
With `CCCCN(C)CCCNC(=O)c1cc(-c2cccs2)nc2ccccc12` the Potency was 29.1 µM (active).
With `CCN(C(=O)COC(=O)CCOc1cccc(C)c1)c1c(N)n(Cc2ccccc2)c(=O)[nH]c1=O` the Potency was 16.4 µM (active).
With `CCN(C(=O)CN1CCN(Cc2ccccc2)CC1)c1c(N)n(Cc2ccccc2)c(=O)[nH]c1=O` the Potency was 11.6 µM (active).
With `O=c1[nH]nc(SCCS(=O)(=O)c2ccc(F)cc2)n1-c1ccccc1C(F)(F)F` the Potency was 23.1 µM (active).
